Screens: PubChem, National Center for Advancing Translational Sciences (NCATS)
Compounds with a hit are over-represented: about 6.9% of the library has one in this group of screens.
Giardia kill: kills Giardia lamblia. activity change, % at 7.66 µM, hits read low. Giardia lamblia trophozoite viability. hit rate 0.15% among 340,000. AID 540267; in the data active = activity change below about -80%; inconclusive = between about -30% and that limit;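 also: parasites exposed to compound for two days anaerobically before the ATP read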
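Viability, read as ATP luminescence: trophozoites at 100 cells/well, compound added, 48 hrs anaerobic at 37 deg C, then 15-30 min room-temperature development before reading.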
KB-V1 MDR tox: KB-V1 MDR subline cytotoxicity. hit rate 3.4% among 400,000. KB-V1 MDR cells viability, CellTiter-Glo, 72 h. Potency, µM (doses to about 46.1 µM), usual class: cytotoxic. AID 1347076; also: nearly all actives have a fitted effect of over 60% in size
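qHTS viability screen in drug-selected KB-V1 MDR cells: 72 h compound treatment at 37 degrees C, ATP luminescence end point.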
KB-3-1 tox: kills parental KB-3-1 adenocarcinoma cells | KB-3-1 viability, CellTiter-Glo ATP luminescence, 72 h | Potency, µM (titrated, usually from 46.1 µM), hits mostly cytotoxic | hit rate 1.4% among 400,000; also: nearly all actives have a fitted effect of over 60% in size
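Screening of KB-3-1 cells (DMEM, 10% FBS, phenol-red free) ran from lowest to highest compound concentration; after 72 h at 37 °C viability was read luminescently and curves fitted.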
ASM inhibitor: inhibitors of human secretory acid sphingomyelinase; P17405; placental ASM, HMU-PC fluorogenic substrate, 60 min; Potency, µM (highest dose often 57.5 µM), usual class: inhibitors; hit rate 0.006% among 340,000; AID 504937
Target sequence (P17405 47-631 limits assumed): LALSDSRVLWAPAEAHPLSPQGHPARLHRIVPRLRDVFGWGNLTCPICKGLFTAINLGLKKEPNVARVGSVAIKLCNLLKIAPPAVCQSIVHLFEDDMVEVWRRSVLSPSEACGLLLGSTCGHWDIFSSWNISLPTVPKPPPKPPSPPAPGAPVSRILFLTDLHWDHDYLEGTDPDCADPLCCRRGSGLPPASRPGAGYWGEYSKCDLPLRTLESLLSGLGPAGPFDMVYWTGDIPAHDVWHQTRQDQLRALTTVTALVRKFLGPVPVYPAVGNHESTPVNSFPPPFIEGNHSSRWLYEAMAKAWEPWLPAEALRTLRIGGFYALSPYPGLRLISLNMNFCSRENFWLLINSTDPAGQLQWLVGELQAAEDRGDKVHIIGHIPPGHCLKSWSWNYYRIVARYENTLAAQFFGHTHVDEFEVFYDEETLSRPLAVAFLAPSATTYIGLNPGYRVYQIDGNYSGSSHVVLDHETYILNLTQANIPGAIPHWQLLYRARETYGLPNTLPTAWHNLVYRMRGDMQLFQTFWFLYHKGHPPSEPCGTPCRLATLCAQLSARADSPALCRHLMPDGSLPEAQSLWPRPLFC
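Fluorescence read-out (Ex 386 nm, Em 447 nm) after stopping the reaction at pH 10. Enzyme: ASM from human placenta; substrate HMU-PC0, 9 uM final; 60 min, 37 °C. Compound preincubation 10 min, ambient temperature.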
MCF10A rerep: DNA re-replication induction in MCF 10a cells | MCF 10A DNA re-replication, Hoechst nuclear intensity, 48 h | Potency, µM (doses to about 46.1 µM), most hits filed as activators | hit rate 2.9% among 350,000; also: nearly all actives have a fitted effect of over 50% in size
SW480 rereplic: inducers of DNA re-replication in SW480 colon cancer cells. SW480 DNA re-replication, Hoechst DNA content imaging, 48 h. Potency, µM (highest dose often 46.1 µM), actives largely listed as activators. hit rate 1.8% among 340,000; also: nearly all actives have a fitted effect of over 55% in size
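SW480 cells exposed to compounds for 48 hr at 37 C, 5% CO2, then Hoechst-stained 40 min. Nuclear DNA content imaged by fluorescence scanning (405 nm excitation, 500-530 nm emission); re-replication scored as increased high-intensity nuclei.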
Of the large screens only hits and unclear results are named; the others gave an inactive call; ! = a repeat was not active. Unless noted, calls follow the shape of the dose curve; as a rule, active = well fitted curve in the direction sought with a large enough effect; inconclusive = small, poorly fitted or top-dose-only effect, or another doubt; inactive = no such curve, though single readings can be large; an effect the other way counts as inactive or inconclusive.

CCOc1ccc(C(C(=O)NC2CCCC2)N(Cc2ccccc2)C(=O)c2nsc(Cl)c2Cl)cc1 (configuration not stated)	KB-V1 MDR tox inconclusive, KB-3-1 tox 21µM, SW480 rereplic inconclusive
O=C(NCCCN1CCN(c2ccc(F)cc2)CC1)c1sc2ncccc2c1-n1cccc1	none (no result: Giardia kill, ASM inhibitor, MCF10A rerep, SW480 rereplic)
CC1=C(C(=O)OCc2ccccc2)C(c2ccc(N(C)C)cc2)NC(=O)N1 (configuration not stated)	KB-V1 MDR tox inconclusive, MCF10A rerep inconclusive, SW480 rereplic inconclusive
COc1ccc(/C(C)=N\NS(C)(=O)=O)c(OC)c1	SW480 rereplic 0.581µM
Cc1ccccc1OCC(=O)NCC(=O)OCC(=O)c1ccc2c(c1)CCCC2	KB-3-1 tox inconclusive (no result: ASM inhibitor, MCF10A rerep, SW480 rereplic)
Cc1oc(-c2ccc(Cl)cc2)cc1C(=O)/C(C#N)=C/Nc1ccccc1	MCF10A rerep 13µM
Cc1cc(C)c2c(CC(=O)Nc3nnc(C(C)C)s3)coc2c1	none (no result: Giardia kill, ASM inhibitor, MCF10A rerep, SW480 rereplic)
Cc1ccc(Nc2ncnc3nc[nH]c23)cc1	none (no result: ASM inhibitor, MCF10A rerep, SW480 rereplic)
O=C1CSC2(C(=O)N(Cc3cccc(F)c3)c3ccccc32)N1c1cccc(C(F)(F)F)c1 (configuration not stated)	KB-V1 MDR tox 13µM, KB-3-1 tox inconclusive (no result: Giardia kill, ASM inhibitor, MCF10A rerep, SW480 rereplic)
COc1ccc(CN2CCN(c3cc(C)nc4c5c(C)cc(C)nc5nn34)CC2)cc1F	KB-V1 MDR tox 2.31µM
COc1ccc(CCNC(=O)CCc2c(C)nc3cc(-c4ccccc4)nn3c2C)cc1OC	none (no result: Giardia kill, ASM inhibitor, MCF10A rerep, SW480 rereplic)
Cc1ccc(S(=O)(=O)N2CCCN(c3nc4cc(C)ccc4cc3C#N)CC2)cc1	KB-V1 MDR tox inconclusive, MCF10A rerep inconclusive
Cc1nn2c(N3CCN(CCO)CC3)c3c(nc2c1-c1ccccc1)CCCC3	SW480 rereplic inconclusive
CN(CCOC(=O)/C=C/c1ccccc1)C(C)(C)C	SW480 rereplic inconclusive
Cc1ccc(C)c(S(=O)(=O)N2CCCOC2CNC(=O)C(=O)NCc2ccco2)c1 (configuration not stated)	KB-V1 MDR tox 23µM, KB-3-1 tox inconclusive
O=C(COc1ccccc1)Nc1ccc(S(=O)(=O)N2CCCCCC2)cc1	KB-V1 MDR tox 16µM
Cc1ccccc1-c1cc(C(=O)Nc2sc(C(=O)OC(C)C)c(C)c2C#N)c2ccccc2n1	KB-V1 MDR tox 8.2µM, KB-3-1 tox 5.17µM, MCF10A rerep inconclusive, SW480 rereplic inconclusive
Cc1cc(/C=C2\C(=N)N3N=C(CC(=O)N4CCOCC4)SC3=NC2=O)c(C)n1Cc1ccccc1	MCF10A rerep 18µM
Cc1ccc(/C=C/c2ccc(=O)n(Cc3ccccc3Cl)n2)cc1	KB-V1 MDR tox 21µM, KB-3-1 tox inconclusive, MCF10A rerep inconclusive
O=C(Nc1nc(-c2nc3ccccc3s2)cs1)c1ccc(S(=O)(=O)N2CCOCC2)cc1	KB-V1 MDR tox 4.6µM, KB-3-1 tox inconclusive, ASM inhibitor inconclusive
CCOC(=O)CN(C(=O)Cn1nnc(-c2ccc(C)cc2)n1)C(CC)C(=O)NC1CCCC1 (configuration not stated)	KB-V1 MDR tox 4.1µM
CCc1nc(SCC(=O)NC2CCCC2)c2oc3ccccc3c2n1	KB-V1 MDR tox inconclusive
Cc1ccc(C(=O)c2cn(CC(=O)Nc3ccc(C)cc3Cl)c3nc(C)ccc3c2=O)cc1	none (no result: Giardia kill, ASM inhibitor, MCF10A rerep, SW480 rereplic)
COc1ccc(Sc2nnc(Cc3ccccc3)c3ccccc23)cc1	KB-V1 MDR tox inconclusive, MCF10A rerep 9.2µM, SW480 rereplic inconclusive
Cc1ccc(NC(=O)C2CC(=O)N(C(C)c3ccccc3)C2)cc1 (configuration not stated)	KB-V1 MDR tox 18.4µM
COC(=O)c1ccccc1NC(=O)Cn1cnc2sc(C)c(S(=O)(=O)N3CCC(C)CC3)c2c1=O	none (no result: Giardia kill, ASM inhibitor, MCF10A rerep, SW480 rereplic)
O=C(C[n+]1cc(-c2ccccc2)n2c1CCC2)Nc1nc(-c2ccc(F)cc2)cs1	KB-3-1 tox 21µM
O=C(NCc1cccc(Cl)c1)c1cc(COc2ccc3ncccc3c2)on1	KB-V1 MDR tox 3.3µM, KB-3-1 tox 12µM
O=C(CNC(=O)c1ccc(Cl)cc1)OCc1cc(=O)n2nc(C3CC3)sc2n1	none (no result: Giardia kill, ASM inhibitor, MCF10A rerep, SW480 rereplic)
Cc1ccc(Cl)cc1N(C)C(=O)Cn1ncc2c([nH]c3ccccc32)c1=O	MCF10A rerep inconclusive, SW480 rereplic 20.6µM
